In PubChem BioAssay (Tox21):
Inconclusive results are not listed. More than one record can exist for a structure, and the calls need not agree. The source made the active and inactive calls. Unless noted, the call rests on the fitted dose curve.

Assays:
[1] = Nuclear factor erythroid 2-related factor 2/antioxidant responsive element (Nrf2/ARE) small molecule agonists: qHTS cell viability counter screen in human keratinocytes (AID 1919968; active means well fitted curve in the direction sought with a large enough effect in the repeat runs; an effect the other way counts as inactive or inconclusive; further: nearly all actives have a fitted effect of over 55% in size; further: potency means the concentration at half of the fitted maximal effect)
Summary of the method: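 Viability counter-screen: KeratinoSens reporter cells, DMSO-delivered compounds, 23 h at 37 C, CellTiter-Fluor fluorescence.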

[2] = Nuclear factor erythroid 2-related factor 2/antioxidant responsive element (Nrf2/ARE) small molecule agonists: luciferase reporter gene qHTS assay in human keratinocytes (AID 1919969); further: nearly all actives have a fitted effect of over 35% in size; further: potency means the concentration at half of the fitted maximal effect
[3] = molecular target: Gonadotropin-releasing hormone receptor (Homo sapiens) (UniProt P30968); experiment: Human gonadotropin-releasing hormone receptor (GnRHR) small molecule agonists, calcium flux assay in GnRHR-HEK293 cells (AID 1920063); further: nearly all actives have a fitted effect of over 35% in size
Summary of the method: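 Tox21-format agonist screen using human GnRHR-expressing HEK293 cells and a fluorescent calcium dye; kinetic 3-min fluorescence reading after compound addition, 15-point concentration series run in triplicate.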

[4] = molecular target: KiSS-1 receptor (Homo sapiens) (UniProt Q969F8); experiment: Human kisspeptin (KISS1R) small molecule agonists, calcium flux assay in KISS1R-HEK293 cells (AID 1920064; active means well fitted curve in the direction sought with a large enough effect in the repeat runs; an effect the other way counts as inactive or inconclusive)
Summary of the method: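 Intracellular calcium mobilization in KISS1R-HEK293 cells was recorded by fluorescence (Ex/Em 480/540) for 3 min following compound addition to cells pre-loaded 1 h with calcium dye.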

[5] = p53 small molecule agonists, cell-based qHTS assay with rat liver microsomes (AID 1963578)
Summary of the method: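 With rat liver microsomes and NADPH present (0.5 mg/mL final each), p53RE-bla cells are treated with compound for 16 h at 37 C. LiveBLAzer detection mixture is then applied for 2 h at room temperature in the dark.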

[6] = p53 small molecule agonists, cell-based qHTS assay with human liver microsomes: qHTS cell viability counter screen (AID 1963579); further: nearly all actives have a fitted effect of over 45% in size
Summary of the method: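 In this multiplexed counter screen, the reporter plates were subsequently treated with CellTiter-Glo so that cell viability, reflected by luminescence, could be recorded for p53RE-bla cells dosed 16 h with compounds under microsomal activation (HLM and NADPH).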

[7] = p53 small molecule agonists, cell-based qHTS assay with rat liver microsomes: qHTS cell viability counter screen (AID 1963580); further: nearly all actives have a fitted effect of over 45% in size
Summary of the method: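 p53RE-bla HCT-116 cells were exposed 16 h at 37 C to compounds with rat liver microsomes (0.5 mg/mL) and NADPH (0.5 mg/mL). Viability was measured in the same wells as ATP content by CellTiter-Glo luminescence.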

[8] = p53 small molecule agonists, cell-based qHTS assay: qHTS cell viability counter screen (AID 1963581); further: nearly all actives have a fitted effect of over 45% in size
Summary of the method: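 Compounds are pinned onto HCT-116 p53RE-bla cells and left 16 h at 37 C. Following the reporter FRET read, ATP is quantified by CellTiter-Glo luminescence after 30 min at room temperature.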

[9] = p53 small molecule agonists, cell-based qHTS assay (AID 1963582; active means well fitted activation curve with a large enough effect in the signal ratio in the repeat runs, not every such curve was filed as active; the % refers to the signal ratio)
Summary of the method: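 Agonist activity was scored from beta-lactamase FRET fluorescence in p53RE-bla cells treated 16 h at 37 C with compounds in DMSO, substrate incubation being 2 h at room temperature.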

[10] = molecular target: 5-hydroxytryptamine receptor 2A (Homo sapiens) (UniProt P28223); experiment: 5-hydroxytryptamine receptor 2A (HTR2A) small molecule antagonists, cell-based qHTS assay (AID 1963586); further: nearly all actives have a fitted effect of over 45% in size
Summary of the method: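 Antagonist-mode intracellular calcium assay: DOI (4 nM) added after 5 min compound pre-incubation at room temperature to dye-loaded HTR2A-CHO cells. Fluorescence followed for 3 min, sampled every second.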

[11] = molecular target: 5-hydroxytryptamine receptor 2A (Homo sapiens) (UniProt P28223); experiment: 5-hydroxytryptamine receptor 2A (HTR2A) small molecule agonists, cell-based qHTS assay (AID 1963587); further: nearly all actives have a fitted effect of over 30% in size
Summary of the method: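 CHO cells stably expressing human HTR2A, plated 18 h, loaded with calcium dye 1 h at 37 C. Agonist mode: compounds added and intracellular calcium fluorescence recorded kinetically for 2 min at 1 sec intervals.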

[12] = molecular target: Muscarinic acetylcholine receptor M1 (Homo sapiens) (UniProt P11229); experiment: Cholinergic receptor muscarinic 1 (CHRM1) small molecule antagonists, cell-based qHTS assay (AID 1963588); further: nearly all actives have a fitted effect of over 40% in size; further: potency means the concentration at half of the fitted maximal effect
Summary of the method: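 CHRM1-CHO calcium-flux assay, antagonist mode. Cells were seeded 18 h, dye-loaded 1 h at 37 C and given compound for 5 min at RT, then acetylcholine was added at 50nM. FDSS fluorescence was read 3 min; 15 concentrations, three runs.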

[13] = molecular target: Muscarinic acetylcholine receptor M1 (Homo sapiens) (UniProt P11229); experiment: Cholinergic receptor muscarinic 1 (CHRM1) small molecule agonists, cell-based qHTS assay (AID 1963589); further: nearly all actives have a fitted effect of over 35% in size
Summary of the method: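 Stable CHRM1-CHO cells (human receptor) were incubated 18 h, dye-loaded for 1 h at 37 C and exposed to test compounds for agonist activity, with calcium-dependent fluorescence followed kinetically.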

[14] = cAMP Responsive Elements (CRE) small molecule agonists, cell-based qHTS assay (AID 1963590)
Summary of the method: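 FRET-based beta-lactamase readout (LiveBLAzer B/G, 2 h RT) quantified CRE activation in HEK 293T CRE-bla cells after 3 h treatment with DMSO-dissolved compounds.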

[15] = cAMP Responsive Elements (CRE) small molecule antagonists, cell-based qHTS assay (AID 1963591; active means well fitted inhibition curve with a large enough effect in the signal ratio in the repeat runs, not every such curve was filed as active; the % refers to the signal ratio)
Summary of the method: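 qHTS in CRE-bla HEK 293T cells: compound in DMSO, then 0.25 uM NKH477 (final), 3 h at 37 °C/5% CO2; beta-lactamase FRET read-out after 2 h substrate incubation.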

[16] = molecular target: Beta-2 adrenergic receptor (Homo sapiens) (UniProt P07550); experiment: Adrenergic beta2 receptor (ADRB2) small molecule antagonists, cell-based qHTS assay (AID 1963592); further: series mostly up to about 92 µM; nearly all actives have a fitted effect of over 50% in size
Summary of the method: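 Cells (CHO, stable ADRB2 overexpression) incubated 18-20hr at 37C; compounds added from DMSO; agonist mix (1nM isoproterenol, 100uM IBMX, 25uM Ro-20-1724) added; 0.5hr RT; d2-cAMP and anti-cAMP-cryptate added; 1hr RT; 665/615 nm read.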

[17] = molecular target: Beta-2 adrenergic receptor (Homo sapiens) (UniProt P07550); experiment: Adrenergic beta2 receptor (ADRB2) small molecule agonists, cell-based qHTS assay (AID 1963593);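 further: CHO cells stably overexpressing human ADRB2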
Summary of the method: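 CHO cells stably over-expressing ADRB2 were plated overnight at 37C, then dosed with compounds plus a stimulation mix containing 100uM IBMX and 25uM Ro-20-1724 for 0.5hr at room temperature. cAMP was measured by HTRF competition, 1hr.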

[18] = molecular target: D(2) dopamine receptor (Homo sapiens) (UniProt P14416); experiment: Dopamine D2 receptor (DRD2) small molecule agonists, cell-based qHTS assay (AID 1963594); further: nearly all actives have a fitted effect of over 35% in size
Summary of the method: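 HEK293 cells stably expressing human DRD2, pre-treated with PDE inhibitor Ro20-1724 (0.1 mM final) and compound 10 min at room temperature, then stimulated with NKH477 (200nM […]) for 30 min. cAMP read by HTRF (665/620 nm).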

[19] = molecular target: D(2) dopamine receptor (Homo sapiens) (UniProt P14416); experiment: Dopamine D2 receptor (DRD2) small molecule antagonists, cell-based qHTS assay (AID 1963595; active means well fitted inhibition curve with a large enough effect in the signal ratio in the repeat runs, with a control signal flat; the % refers to the signal ratio)
Summary of the method: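 Antagonism was scored as restored cAMP in HEK293-DRD2 cells. These cells were stimulated with 200 nM NKH477 and 12 nM quinpirole for 30 min at room temperature, in the presence of 0.1 mM Ro20-1724.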

[20] = G protein-coupled receptor (GPCR) small molecule agonists, calcium flux assay: HEK293 wild type cell line counter screen (AID 1920065)
Summary of the method: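 In this agonist-mode screen, ATP is the positive control and DMSO the vehicle. Cells grow 18 h before a 1 h dye incubation at 37 C; signal is taken at Ex/Em 480/540 over 3 min.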

Measured: Potency

Beta-2 adrenergic receptor (Homo sapiens), sequence (P07550 whole entry, looked up): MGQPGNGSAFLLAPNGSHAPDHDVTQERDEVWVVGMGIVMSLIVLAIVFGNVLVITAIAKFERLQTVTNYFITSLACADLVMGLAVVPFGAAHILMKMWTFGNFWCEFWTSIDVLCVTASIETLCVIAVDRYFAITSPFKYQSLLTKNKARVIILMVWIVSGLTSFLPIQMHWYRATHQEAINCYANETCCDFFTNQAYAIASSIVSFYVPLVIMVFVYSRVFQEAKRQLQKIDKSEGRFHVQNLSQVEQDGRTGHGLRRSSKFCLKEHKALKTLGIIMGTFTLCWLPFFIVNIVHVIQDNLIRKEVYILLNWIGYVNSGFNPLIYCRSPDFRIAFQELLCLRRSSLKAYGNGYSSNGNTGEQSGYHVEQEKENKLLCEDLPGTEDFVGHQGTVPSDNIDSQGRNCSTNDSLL
KiSS-1 receptor (Homo sapiens), sequence (Q969F8 whole entry, looked up): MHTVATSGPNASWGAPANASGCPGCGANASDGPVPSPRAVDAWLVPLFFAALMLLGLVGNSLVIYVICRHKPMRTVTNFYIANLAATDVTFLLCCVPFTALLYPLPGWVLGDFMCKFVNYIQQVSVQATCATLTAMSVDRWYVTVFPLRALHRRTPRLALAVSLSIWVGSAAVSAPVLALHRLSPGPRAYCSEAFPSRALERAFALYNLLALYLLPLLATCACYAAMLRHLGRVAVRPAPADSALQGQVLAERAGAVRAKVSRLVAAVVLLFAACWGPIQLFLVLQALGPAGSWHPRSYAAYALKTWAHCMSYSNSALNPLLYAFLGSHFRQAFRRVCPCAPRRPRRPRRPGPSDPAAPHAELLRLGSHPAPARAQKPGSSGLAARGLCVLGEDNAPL
Muscarinic acetylcholine receptor M1 (Homo sapiens), sequence (P11229 whole entry, looked up): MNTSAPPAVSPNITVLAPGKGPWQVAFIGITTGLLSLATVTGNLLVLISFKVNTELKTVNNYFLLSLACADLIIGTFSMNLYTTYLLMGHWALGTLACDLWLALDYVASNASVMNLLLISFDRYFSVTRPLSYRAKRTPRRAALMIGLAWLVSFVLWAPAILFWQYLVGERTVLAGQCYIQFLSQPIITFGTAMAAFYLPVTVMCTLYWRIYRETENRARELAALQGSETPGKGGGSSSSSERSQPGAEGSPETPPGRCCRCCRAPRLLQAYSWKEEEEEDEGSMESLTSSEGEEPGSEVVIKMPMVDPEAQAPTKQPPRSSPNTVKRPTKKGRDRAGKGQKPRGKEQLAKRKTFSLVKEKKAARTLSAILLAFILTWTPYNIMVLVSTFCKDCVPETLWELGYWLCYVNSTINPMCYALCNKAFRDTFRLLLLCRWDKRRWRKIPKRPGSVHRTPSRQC
D(2) dopamine receptor (Homo sapiens), sequence (P14416 whole entry, looked up): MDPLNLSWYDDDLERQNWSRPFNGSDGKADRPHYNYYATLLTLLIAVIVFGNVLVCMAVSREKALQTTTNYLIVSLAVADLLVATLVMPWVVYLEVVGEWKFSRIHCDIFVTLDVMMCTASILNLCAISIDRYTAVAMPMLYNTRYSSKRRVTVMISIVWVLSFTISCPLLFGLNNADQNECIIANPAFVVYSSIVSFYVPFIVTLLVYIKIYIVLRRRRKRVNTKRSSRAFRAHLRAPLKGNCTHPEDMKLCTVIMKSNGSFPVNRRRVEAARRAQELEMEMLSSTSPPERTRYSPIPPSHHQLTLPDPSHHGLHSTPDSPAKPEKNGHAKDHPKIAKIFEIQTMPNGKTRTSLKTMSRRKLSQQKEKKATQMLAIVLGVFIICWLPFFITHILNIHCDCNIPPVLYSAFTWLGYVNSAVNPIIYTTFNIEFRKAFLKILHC
Gonadotropin-releasing hormone receptor (Homo sapiens), sequence (P30968 whole entry, looked up): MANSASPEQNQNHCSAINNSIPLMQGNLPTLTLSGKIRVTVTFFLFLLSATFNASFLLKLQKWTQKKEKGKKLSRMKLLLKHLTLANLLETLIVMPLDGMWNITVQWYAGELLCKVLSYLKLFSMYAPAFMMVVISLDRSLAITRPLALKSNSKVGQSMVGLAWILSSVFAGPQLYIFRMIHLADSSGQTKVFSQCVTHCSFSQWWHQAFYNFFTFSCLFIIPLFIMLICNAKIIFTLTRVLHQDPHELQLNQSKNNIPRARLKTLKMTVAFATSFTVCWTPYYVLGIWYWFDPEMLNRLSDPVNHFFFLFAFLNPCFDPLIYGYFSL
5-hydroxytryptamine receptor 2A (Homo sapiens), sequence (P28223 whole entry, looked up): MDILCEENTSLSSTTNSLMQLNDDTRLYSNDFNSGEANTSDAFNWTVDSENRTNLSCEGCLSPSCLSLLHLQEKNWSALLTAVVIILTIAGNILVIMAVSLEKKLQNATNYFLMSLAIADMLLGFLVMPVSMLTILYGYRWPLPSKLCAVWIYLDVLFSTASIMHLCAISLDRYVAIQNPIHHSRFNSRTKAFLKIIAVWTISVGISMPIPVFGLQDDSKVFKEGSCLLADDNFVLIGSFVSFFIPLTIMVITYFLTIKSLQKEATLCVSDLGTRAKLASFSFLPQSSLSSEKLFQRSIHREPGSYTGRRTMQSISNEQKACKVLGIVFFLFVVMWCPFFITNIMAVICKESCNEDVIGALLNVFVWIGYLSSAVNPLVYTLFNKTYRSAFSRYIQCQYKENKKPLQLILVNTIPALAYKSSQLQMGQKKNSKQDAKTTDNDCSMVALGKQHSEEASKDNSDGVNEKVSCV

Cc1ccc(S(=O)(=O)O)c(C)c1
not listed: [20]
inactive: all other assays above

C[N+](C)(CCOc1ccccc1)Cc1cccs1
not listed: [20]
inactive: all other assays above

OC[C@H]1O[C@@](CO)(O[C@H]2O[C@H](CO)[C@@H](O)[C@H](O)[C@H]2O)[C@@H](O)[C@@H]1O
not listed: [5] | [7] | [9] | [10] | [17]
inactive: all other assays above

C=C(C)[C@H]1CC=C(C)C(=O)C1
not listed: [5] | [8] | [9] | [11] | [17] | [18]
inactive: all other assays above

CC(CCO)CCc1ccccc1 (stereo not drawn)
not listed: [20]
inactive: all other assays above

O=C(c1ccccc1O)c1ccccc1O
not listed: [20]
inactive: all other assays above

COC(=O)C1=C(C)NC(C)=C(C(=O)OCCN(C)Cc2ccccc2)C1c1cccc([N+](=O)[O-])c1 (stereo not drawn)
active: [1] 30.5 µM
1.32 µM (active) and inactive: [12]
not listed: [5] | [6] | [7] | [9] | [14] | [17]
inactive: all other assays above

O=C(O)/C=C/C(=O)O
not listed: [5] | [6] | [7] | [8] | [9]
inactive: all other assays above

CCCCCCCCCCCC(=O)OC[C@@H](O)[C@H]1OC[C@H](OCCO)[C@H]1OCCO
active: [2] 23.7 µM
not listed: [20]
inactive: all other assays above

CC1CNCC(C)O1 (stereo not drawn)
not listed: [20]
inactive: all other assays above

CC(=O)[C@H]1CC[C@H]2[C@@H]3CCC4=CC(=O)CC[C@]4(C)[C@H]3CC[C@]12C
inactive: [1] | [2] | [3] | [4] | [20] | [6] | [8] | [16] | [18] | [19]

CC1(C)Oc2ccc(C#N)cc2[C@@H](N2CCCC2=O)[C@@H]1O
not listed: [20]
inactive: all other assays above

COc1cc(C)c(Cc2cnc(N)nc2N)cc1OC
not listed: [5] | [6] | [7] | [15]
inactive: all other assays above

COc1ccc(OC)c(C(O)CNC(=O)CN)c1 (stereo not drawn)
not listed: [5] | [6] | [7] | [9] | [13] | [14] | [17]
inactive: all other assays above

CC(c1cc2ccccc2s1)N(O)C(N)=O (stereo not drawn)
not listed: [5] | [8] | [9] | [10] | [11] | [12] | [13]
inactive: all other assays above
